# About 79,000 compounds went through this panel and 15% of them were active in at least one assay; those are over-represented in the sample as a whole. Unmarked numbers belong to inactive results. The source made the active and inactive calls. Rule as the data show it: active = growth inhibition above about 70%; inactive = the rest.
# Experiments:
# [1] = NCI Yeast Anticancer Drug Screen. Data for the rad52 strain (AID 147);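 also: 0% = growth of vehicle-treated control cultures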; settings: S. cerevisiae rad52 mutant growth inhibition, hits give high values
# Summary of the method: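 Measured: yeast growth inhibition. System: strain with a defined DNA damage repair alteration. Reference: vehicle-treated control cultures.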
# [2] = NCI Yeast Anticancer Drug Screen. Data for the rad50EPP+ strain (AID 151);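 also: 0% = growth of vehicle-treated control cultures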; settings: S. cerevisiae rad50 mutant strain, hits give high values
# Summary of the method: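 One strain with a rad50 alteration (rad50EPP+) was compound-treated, its growth then compared to that of vehicle controls.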
# [3] = NCI Yeast Anticancer Drug Screen. Data for the mgt1 strain (AID 153); settings: S. cerevisiae mgt1 mutant growth inhibition, hits give high values
# Summary of the method: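 After exposure of the mgt1 yeast mutant to compound, growth was measured and reported as inhibition compared with vehicle controls.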
# [4] = NCI Yeast Anticancer Drug Screen. Data for the rad50 strain (AID 155);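 also: 0% = growth of vehicle-only cultures of the same strain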; settings: S. cerevisiae rad50 strain growth inhibition, hits give high values
# Summary of the method: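 Relative growth inhibition (compound vs vehicle) was measured in yeast with a defined repair-gene alteration.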
# [5] = NCI Yeast Anticancer Drug Screen. Data for the mec2-1 strain (AID 157); settings: S. cerevisiae mec2-1 strain, hits give high values
# Summary of the method: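 Test agents were screened against the mec2-1 yeast strain, with defined DNA repair or cell cycle alteration. Growth was scored as inhibition against vehicle-only controls.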
# [6] = NCI Yeast Anticancer Drug Screen. Data for the rad14 strain (AID 159);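 also: 0% = growth of vehicle-treated control cultures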; settings: S. cerevisiae rad14 strain growth inhibition, hits give high values
# Summary of the method: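 Screen for anticancer potential: a yeast strain altered in DNA damage repair is grown with compound, and reduced growth is quantified against vehicle controls.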
# [7] = NCI Yeast Anticancer Drug Screen. Data for the sgs1 mgt1 strain (AID 161);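 also: 0% = growth of cultures given vehicle only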; settings: S. cerevisiae sgs1 mgt1 strain, hits give high values
# Summary of the method: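 Mutant yeast exposed to compound; growth scored against vehicle-only wells.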
# [8] = NCI Yeast Anticancer Drug Screen. Data for the CLN2oe strain (AID 163);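 also: 0% = growth of vehicle-only control cultures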; settings: S. cerevisiae CLN2oe strain, hits give high values
# Summary of the method: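 Here, growth inhibition in a cell-cycle-altered yeast strain after compound exposure was quantified against vehicle control growth.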
# [9] = NCI Yeast Anticancer Drug Screen. Data for the cln2 rad14 strain (AID 165);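 also: 0% = growth equal to vehicle treated cultures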; settings: S. cerevisiae cln2 rad14 strain, hits give high values
# Summary of the method: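 Growth of compound-exposed yeast (cln2 rad14 genotype) measured and expressed as inhibition relative to vehicle.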
# [10] = NCI Yeast Anticancer Drug Screen. Data for the bub3 strain (AID 167); settings: S. cerevisiae bub3 mutant strain, hits give high values
# Summary of the method: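 Screening used yeast with an engineered genetic alteration affecting cell cycle control. Compound-exposed cultures were compared with vehicle cultures, and reduced growth was taken as inhibition.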
# [11] = NCI Yeast Anticancer Drug Screen. Data for the wt2 strain (AID 169);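 also: 0% = growth of vehicle-treated yeast cultures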; settings: S. cerevisiae wt2 strain growth inhibition, hits give high values
# Summary of the method: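 Genetically defined yeast strains from a DNA-repair/cell-cycle panel were used. Compound-exposed yeast growth was measured, and the inhibition was calculated relative to vehicle treatment.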
# [12] = NCI Yeast Anticancer Drug Screen. Data for the mlh1 strain (AID 171);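 also: 0% = growth of vehicle-treated control cultures of the same strain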; settings: S. cerevisiae mlh1 strain growth inhibition, hits give high values
# Summary of the method: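 Here the genetically defined yeast mutant is grown with each compound, and the extent to which its growth falls below that of vehicle-exposed cells is reported.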
# [13] = NCI Yeast Anticancer Drug Screen. Data for the sgs1 strain (AID 173);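 also: 0% = growth of vehicle-only control cultures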; settings: S. cerevisiae sgs1 mutant, hits give high values
# Summary of the method: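 Relative growth inhibition, referenced to vehicle, was determined in a yeast strain with a defined alteration affecting DNA damage repair or cell cycle control after compound exposure.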
# [14] = NCI Yeast Anticancer Drug Screen. Data for the mlh1 rad18 strain (AID 175); settings: S. cerevisiae mlh1 rad18 strain growth inhibition, hits give high values
# Summary of the method: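 In this whole-cell yeast screen, a strain with altered DNA damage repair is challenged with compound, and its growth is measured against matched vehicle-treated controls.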
# [15] = NCI Yeast Anticancer Drug Screen. Data for the rad18 strain (AID 177); settings: S. cerevisiae rad18 mutant growth inhibition, hits give high values
# Summary of the method: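 Screen uses a yeast strain with a defined lesion in DNA damage repair; compound effect is read as loss of growth compared to untreated vehicle cultures.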
# [16] = at 5.0 µM (retest, dose inferred, filed as 0.5)
# [17] = at 50.0 µM (retest, dose inferred, filed as 5.0)
structure (smiles),measurement,setting,value
NCCNc1ccc(NCCN)c2c1C(=O)c1c(O)ccc(O)c1C2=O,growth inhibition,[1]; at 1.2 µM,24%
same,growth inhibition,[1]; at 3.7 µM,83% (active)
same,growth inhibition,[1]; at 11.0 µM,88% (active)
same,growth inhibition,[1]; at 33.0 µM,85% (active)
same,growth inhibition,[1]; at 100.0 µM,63%
same,growth inhibition,[2]; at 1.2 µM,30%
same,growth inhibition,[2]; at 3.7 µM,62%
same,growth inhibition,[2]; at 11.0 µM,82% (active)
same,growth inhibition,[2]; at 33.0 µM,87% (active)
same,growth inhibition,[2]; at 100.0 µM,66%
same,growth inhibition,[3]; at 1.2 µM,-30%
same,growth inhibition,[3]; at 3.7 µM,-21%
same,growth inhibition,[3]; at 11.0 µM,-9%
same,growth inhibition,[3]; at 33.0 µM,86% (active)
same,growth inhibition,[3]; at 100.0 µM,66%
same,growth inhibition,[4]; at 1.2 µM,20%
same,growth inhibition,[4]; at 3.7 µM,78% (active)
same,growth inhibition,[4]; [16],73% (active)
same,growth inhibition,[4]; at 11.0 µM,87% (active)
same,growth inhibition,[4]; at 33.0 µM,85% (active)
same,growth inhibition,[4]; [17],84% (active)
same,growth inhibition,[4]; at 50.0 µM,29.6%
same,growth inhibition,[4]; at 100.0 µM,65%
same,growth inhibition,[5]; at 1.2 µM,-10%
same,growth inhibition,[5]; at 3.7 µM,18%
same,growth inhibition,[5]; [16],14%
same,growth inhibition,[5]; at 11.0 µM,13%
same,growth inhibition,[5]; at 33.0 µM,87% (active)
same,growth inhibition,[5]; [17],84% (active)
same,growth inhibition,[5]; at 50.0 µM,67.5%
same,growth inhibition,[5]; at 100.0 µM,68%
same,growth inhibition,[6]; at 1.2 µM,-4%
same,growth inhibition,[6]; at 3.7 µM,5%
same,growth inhibition,[6]; at 11.0 µM,18%
same,growth inhibition,[6]; at 33.0 µM,88% (active)
same,growth inhibition,[6]; at 100.0 µM,68%
same,growth inhibition,[7]; [16],17%
same,growth inhibition,[7]; [17],77% (active)
same,growth inhibition,[7]; at 50.0 µM,65%
same,growth inhibition,[8]; at 1.2 µM,28%
same,growth inhibition,[8]; at 3.7 µM,20%
same,growth inhibition,[8]; at 11.0 µM,32%
same,growth inhibition,[8]; at 33.0 µM,82% (active)
same,growth inhibition,[8]; at 100.0 µM,52%
same,growth inhibition,[9]; [16],21%
same,growth inhibition,[9]; [17],77% (active)
same,growth inhibition,[9]; at 50.0 µM,64.5%
same,growth inhibition,[10]; at 1.2 µM,0%
same,growth inhibition,[10]; at 3.7 µM,23%
same,growth inhibition,[10]; [16],11%
same,growth inhibition,[10]; at 11.0 µM,5%
same,growth inhibition,[10]; at 33.0 µM,85% (active)
same,growth inhibition,[10]; [17],70% (active)
same,growth inhibition,[10]; at 50.0 µM,60%
same,growth inhibition,[10]; at 100.0 µM,62%
same,growth inhibition,[11]; at 1.2 µM,-15%
same,growth inhibition,[11]; at 3.7 µM,2%
same,growth inhibition,[11]; at 11.0 µM,44%
same,growth inhibition,[11]; at 33.0 µM,80% (active)
same,growth inhibition,[11]; at 100.0 µM,52%
same,growth inhibition,[12]; at 1.2 µM,2%
same,growth inhibition,[12]; at 3.7 µM,20%
same,growth inhibition,[12]; at 11.0 µM,20%
same,growth inhibition,[12]; at 33.0 µM,86% (active)
same,growth inhibition,[12]; at 100.0 µM,66%
same,growth inhibition,[13]; at 1.2 µM,11%
same,growth inhibition,[13]; at 3.7 µM,42%
same,growth inhibition,[13]; at 11.0 µM,40%
same,growth inhibition,[13]; at 33.0 µM,86% (active)
same,growth inhibition,[13]; at 100.0 µM,63%
same,growth inhibition,[14]; [16],14%
same,growth inhibition,[14]; [17],82% (active)
same,growth inhibition,[14]; at 50.0 µM,46%
same,growth inhibition,[15]; at 1.2 µM,4%
same,growth inhibition,[15]; at 3.7 µM,18%
same,growth inhibition,[15]; at 11.0 µM,8%
same,growth inhibition,[15]; at 33.0 µM,85% (active)
same,growth inhibition,[15]; at 100.0 µM,61%
